Only some compounds are listed: those with a hit (about 1.3% of all), similar ones and a draw of the others.
CCHF vOTU inh: CCHFV vOTU protease inhibition | 370,000 tested, 0.55% active | AID 651958 | Pep-AMC fluorescence | inhibition, % at 11.5 µM; in the data active means inhibition above about 30%; further: 0% = vehicle wells with enzyme and 100% = no enzyme wells
PriA SSB inh: inhibitors of Klebsiella pneumoniae PriA binding to SSB C-terminal tail; AlphaScreen SSBct-PriA binding, biotinylated peptide; inhibition, % at 33 µM; 430,000 tested, 0.6% active; AID 1272365; in the data active means inhibition mostly above about 37%, no sharp cut-off; inactive means mostly below about 20%;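 further: plate controls were negative control peptide for no effect and reference peptide for full effect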
DUSP3 inh: DUSP3 (human) phosphatase inhibition; P51452; recombinant VHR phosphatase, pNPP absorbance; inhibition, % at 13.3 µM; 290,000 tested, 0.52% active; AID 1654; in the data active means inhibition above about 50%
SARS 3CLpro inh: SARS-CoV 3CLpro protease inhibition; 290,000 tested, 0.14% active; recombinant SARS-CoV 3CLpro, quenched FRET peptide cleavage; AID 1706; P0C6X7; inhibition, % at 6 µM; in the data active means inhibition above about 12%
TcdB inh: TcdB glycohydrolase inhibition | TcdB glycohydrolase enzymatic assay, plate reader | inhibition, % at 9.99 µM | 350,000 tested, 0.24% active | AID 652162; in the data active means inhibition above about 10%
Vc quorum ag: induces V. cholerae light production without autoinducers; activation, % at 18.7 µM; 350,000 tested, 0.16% active; V. cholerae BH1578 lux reporter, luminescence, 6 h; in the data active means activation mostly above about 9.7%, no sharp cut-off
An asterisk follows results filed as active; i = inactive; / = not tested or not shown; + = active, no number.

SMILES	CCHF vOTU inh	PriA SSB inh	DUSP3 inh	SARS 3CLpro inh	TcdB inh	Vc quorum ag
CCN(CC)c1ccc(C=NNS(=O)(=O)c2ccc(C)c([N+](=O)[O-])c2)cc1	/	39*	/	/	/	/
O=C(CSc1n[nH]c(-c2ccccn2)n1)NC1CC2CCC1C2 (stereo not drawn)	/	99*	/	/	/	/
O=C(CSc1nnc(CNC(=O)c2cccs2)o1)NC1CCCCC1	-1	-5	14	2	/	15*
CCC(=O)Nc1ccc(S(=O)(=O)Nc2ccc3nc(C)n(-c4ccc(OC)cc4)c(=O)c3c2)cc1	/	-3	/	/	/	/
CSCCn1c(=NC(=O)c2ccn(C)n2)sc2cc3c(cc21)OCCO3	/	-5	/	/	/	/
Cc1ccc(/C=C(\C#N)C(=O)Nc2ccccc2O)o1	/	9	/	/	/	/
COc1ccc(OC)c(CNC(=O)Cc2nnc(-c3ccccn3)o2)c1	/	-17	/	/	/	/
Cc1nn2c(N3CCN(C4CCCC4)CC3)cc(C(C)(C)C)nc2c1-c1ccccc1	-8	-10	51*	0	/	i
S=C(N=Nc1ccccc1)NNc1ccccc1	-3	72*	1	-3	-1	-1
Cc1c(Cl)ccc2sc(NC(=O)c3ccc(Br)s3)nc12	/	1	/	/	/	/
CC1CCN(C(=O)CSc2ccc(NC(=O)C3CC3)nn2)CC1	/	-3	/	/	/	/
Cc1ccc(-n2nc(C)c3c(C)c(CCC(=O)NCc4ccco4)c(C)nc32)cc1	4	96*	42	/	-5	0
CC1C(=O)C(C)C(c2ccc([N+](=O)[O-])cc2)NC1c1ccc([N+](=O)[O-])cc1 (stereo not drawn)	-5	4	30	5	18*	i
COc1ccc(C(=O)NCC[C@H](O)C2CCOCC2)cc1	/	-10	/	/	/	/
O=C(CCN1C(=O)/C(=C/c2ccco2)SC1=S)Nc1ccc(C(=O)O)c(O)c1	14	6	-7	-2	0	0
O=C1OCC(c2ccccc2)=C1c1ccc(S(=O)(=O)N2CCOCC2)s1	-2	5	13	2	/	17*
CC1=C(C(=O)Nc2ccccc2F)C(c2ccc(Cl)cc2Cl)NC(=O)N1 (stereo not drawn)	/	4	/	/	/	/
O=C(OCc1cc(-c2ccc(F)cc2F)on1)C1CCCC1	/	-10	/	/	/	/
O=C(Cc1csc(Nc2ccccc2)n1)N1CCN(Cc2ccc3c(c2)OCO3)CC1	/	2	/	/	/	/
COc1ccc(CCC(=O)NCc2cncc(-c3ccsc3)c2)cc1Br	/	-6	/	/	/	/
CCC(CO)[n+]1c(C)cc(/C=C2\Sc3ccccc3N2Cc2ccccc2)cc1C (stereo not drawn)	14	/	13	-4	22*	0
COCc1ccc(CN2CCC(N3CCC(C(=O)N4CCCC4)CC3)CC2)o1	5	0	52*	3	0	i
O=c1c2ccccc2oc2ccc(NCCCN3CCOCC3)cc12	-3	-10	20	0	13*	i
Cc1nnc(SCC(=O)NC2CCCC2)c2c1cnn2-c1ccc(F)cc1	/	-13	/	/	/	/
CC(C)=NNC(=S)NC(C)(C)C	/	43*	/	/	/	/
SMILES	CCHF vOTU inh	PriA SSB inh	DUSP3 inh	SARS 3CLpro inh	TcdB inh	Vc quorum ag
Cc1ccccc1N1CCN(Cc2ccc(O)c3ncccc23)CC1	/	87*	/	/	/	/
CCNC(=O)NC(=O)C(C)N1C(=O)NC(c2ccccc2)(c2ccccc2)C1=O (stereo not drawn)	12	11	55*	2	2	i
O=C(Nc1n[nH]c(=S)s1)c1c(F)cccc1F	/	-9	/	/	/	/
CS(=O)(=O)c1ccc(NC(=O)c2ccc(Cl)c(S(=O)(=O)N3CCCCC3)c2)cc1	/	-2	/	/	/	/
CCOCCCNC(=O)C(NC(=O)CNC(C)=O)c1ccc(Cl)cc1 (stereo not drawn)	1	-7	5	0	/	0
COc1ccc(OC)c(-c2ccc(=O)n(CC(=O)NCc3ccco3)n2)c1	/	-1	/	/	/	/
CC(=O)Nc1ccc(NC(=O)c2cccc3ccccc23)cc1	-12	-8	60*	-3	1	i
COc1ccc(S(=O)(=O)N(C)CC(=O)N2CCCCC2)cc1Cl	11	7	-8	2	1	/
COC(=O)Cn1c(=NC(=O)CCOc2ccccc2)sc2cc(Br)ccc21	/	9	/	/	/	/
O=C(NCCn1ccnc1-c1ncccn1)c1ccc2c(c1)OCO2	/	93*	/	/	/	/
O=[N+]([O-])c1ccccc1S(=O)(=O)N1CCc2ccccc2C1	5	-1	-9	3	-2	i
Nc1nc(COc2ccc3ccccc3c2)cs1	10	1	7	2	/	-2
O=C(NCC(Cc1cccc(F)c1)N1CCCC1=O)C1CC1 (stereo not drawn)	/	-14	/	/	/	/
CCN1CC(CNCc2cn(-c3ccc(OC)cc3)nc2-c2ccccc2Cl)CC1=O (stereo not drawn)	2	0	22	-2	11*	0
CCOC(=O)c1[nH]c2ccc(OC)cc2c1NC(=O)c1ccc2c(c1)OCO2	-4	-9	6	0	/	-2
O=C(NNc1ccc(Cl)cc1)c1c(F)cccc1Cl	2	-5	27	-1	4	i
CC(=O)N/C(=C\c1ccccc1)C(=O)OCC(=O)NC1CCCC1	-4	-6	58*	3	-7	0
COc1cc(C(=O)NC(=S)Nc2ccccc2N2CCCC2)cc(OC)c1OC	28	6	5	5	0	i
CC(c1ccccc1)N1C(=O)NC(NC(=O)c2cccnc2)(C(F)(F)F)C1=O (stereo not drawn)	-7	48*	-9	2	/	i
COc1ccc(-n2cnc3cc(NS(=O)(=O)c4ccc(C)cc4)ccc32)cc1	/	/	11	4	/	-1
CC1CC(C)CN(S(=O)(=O)N2CCCC(C(=O)NCCCN3CCCCC3C)C2)C1 (stereo not drawn)	10	-12	2	-5	0	i
O=C(CCN1CCc2ccccc21)c1ccc2c(c1)OCCO2	-9	48*	-8	0	/	0
Cn1nc(CN(Cc2ccco2)C(=O)N2CCN(S(C)(=O)=O)C2=O)c2c1CCC2	/	84*	/	/	/	/
COc1ccc([N+](=O)[O-])cc1NC(=S)NC(C)=O	14	-2	18	0	16*	0
Cc1cccc(-n2c(Cc3cccn3C)nnc2SCC(=O)N2CCN(c3ccccc3)CC2)c1C	/	36*	/	/	/	/
CC(=NNC(=O)c1ccc(NS(=O)(=O)c2cccs2)cc1)c1ccccn1	/	39*	/	/	/	/
COCC(=O)N1CCCc2ccc(N)cc21	/	16	/	/	/	/
O=C(Nc1ccn(Cc2c(F)c(F)cc(F)c2F)n1)c1ccc(COc2ccc(Cl)cc2Cl)o1	-7	9	-13	1	/	0
CCOc1ccc(NC(=O)c2cccc([N+](=O)[O-])c2)c([N+](=O)[O-])c1	/	11	/	/	/	/
Oc1ccc(NC(=S)Nc2ccc(O)cc2)cc1	8	10	2	3	9	0
